Here are results for eight sequences from article PMC8384837, “Expanding the binding specificity for RNA recognition by a PUF domain”.

Holding throughout (assay): yeast three-hybrid, YBZ-1, SC-Leu-His + 0.5 mM 3-AT, 4 days
What all share (settings): tags: N-Gal4 AD-HA kept; label: inside an RPR1-promoter hybrid RNA with tandem MS2 sites; ssRNA

The target of one test is PUM1 PUF domain R5-RSC (Homo sapiens, UniProt Q14671 828-1176, C1007R;R1008S;Q1011C). In short, it runs like this:
(§1)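 A centromeric plasmid in strain YBZ-1 co-expressed Pumilio-1 PUF domain libraries, randomized at the three base-contacting residues of each repeat, with matching RNA elements; the strain carries a LexA–MS2 coat fusion and a HIS3 reporter. After four days on SC-Leu (input) or SC-Leu-His + 0.5 mM 3-AT (selection), the repeat regions were PCR-amplified and Illumina-sequenced. The interaction score is the log change in variant frequency from input to selection, using log2 and a pseudocount of 1 where absent.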

The next test concerns the target PUM1 PUF domain R3-AKE (Homo sapiens, UniProt Q14671 828-1176, C935A;R936K;Q939E). In short, it runs like this:
as §1

In another test the target is PUM1 PUF domain R8-KYT (Homo sapiens, UniProt Q14671 828-1176, N1122K;Q1126T). Put shortly:
as §1

For a further test, the target named is PUM1 PUF domain R8-KRN (Homo sapiens, UniProt Q14671 828-1176, N1122K;Y1123R;Q1126N). In short, it runs like this: as §1
A further test concerns the target PUM1 PUF domain R5-PGY (Homo sapiens, UniProt Q14671 828-1176, C1007P;R1008G;Q1011Y). Put shortly:
as §1

Another test has as its target PUM1 PUF domain R5-SER (Homo sapiens, UniProt Q14671 828-1176, C1007S;R1008E;Q1011R). In short, it runs like this: as §1
The next test has as its target PUM1 PUF domain R1-HMR (Homo sapiens, UniProt Q14671 828-1176, S863H;R864M;Q867R). In short, it runs like this:
as §1

In the next test the target is PUM1 PUF domain R5-DFT (Homo sapiens, UniProt Q14671 828-1176, C1007D;R1008F;Q1011T). In short, it runs like this: as §1
Another test addresses PUM1 PUF domain R5-SVS (Homo sapiens, UniProt Q14671 828-1176, C1007S;R1008V;Q1011S). Put shortly:
as §1

For the next test, the target named is PUM1 PUF domain R4-TNQ (Homo sapiens, UniProt Q14671 828-1176, N971T;H972N). Put shortly: as §1

In the case of “GGCUAGAACUAGUGGAUCCCCCGGCGCCCGGCGGCUCGAGCCCGGGUAAGUGUUAAUAGUCUGCAUGCCGCCGGGCGCCAUGCCUGCAGGUCGACUCUAGAAAACAUG”, the binding signal with PUM1 PUF domain R5-RSC is 3.18 log2 enrichment (interaction score).
In the case of “GGCUAGAACUAGUGGAUCCCCCGGCGCCCGGCGGCUCGAGCCCGGGUAAGUGUAAGUAGUCUGCAUGCCGCCGGGCGCCAUGCCUGCAGGUCGACUCUAGAAAACAUG”, the binding signal with PUM1 PUF domain R3-AKE was 2.98 log2 enrichment (interaction score).
As for “GGCUAGAACUAGUGGAUCCCCCGGCGCCCGGCGGCUCGAGCCCGGGUAAGUGUAAAUAGUCUGCAUGCCGCCGGGCGCCAUGCCUGCAGGUCGACUCUAGAAAACAUG”, the binding signal with PUM1 PUF domain R8-KYT is 2.68 log2 enrichment (interaction score); with PUM1 PUF domain R8-KRN, 2.98 log2 enrichment (interaction score); with PUM1 PUF domain R5-PGY it was 4.47 log2 enrichment (interaction score).
As to “GGCUAGAACUAGUGGAUCCCCCGGCGCCCGGCGGCUCGAGCCCGGGUAAGUGUCAAUAGUCUGCAUGCCGCCGGGCGCCAUGCCUGCAGGUCGACUCUAGAAAACAUG”, the binding signal is 3.79 log2 enrichment (interaction score) with PUM1 PUF domain R5-SER and 3.02 log2 enrichment (interaction score) with PUM1 PUF domain R5-RSC.
In the case of “GGCUAGAACUAGUGGAUCCCCCGGCGCCCGGCGGCUCGAGCCCGGGUAAGCGUAAAUAGUCUGCAUGCCGCCGGGCGCCAUGCCUGCAGGUCGACUCUAGAAAACAUG”, the binding signal with PUM1 PUF domain R8-KYT was 2.81 log2 enrichment (interaction score).
As for “GGCUAGAACUAGUGGAUCCCCCGGCGCCCGGCGGCUCGAGCCCGGGUAAGUGUAAAUCGUCUGCAUGCCGCCGGGCGCCAUGCCUGCAGGUCGACUCUAGAAAACAUG”, the binding signal with PUM1 PUF domain R1-HMR was 3.35 log2 enrichment (interaction score).
Consider “GGCUAGAACUAGUGGAUCCCCCGGCGCCCGGCGGCUCGAGCCCGGGUAAGUGUGAAUAGUCUGCAUGCCGCCGGGCGCCAUGCCUGCAGGUCGACUCUAGAAAACAUG”, for which the binding signal is 3.29 log2 enrichment (interaction score) with PUM1 PUF domain R5-DFT and 3.48 log2 enrichment (interaction score) with PUM1 PUF domain R5-SVS.
For “GGCUAGAACUAGUGGAUCCCCCGGCGCCCGGCGGCUCGAGCCCGGGUAAGUGUAUAUAGUCUGCAUGCCGCCGGGCGCCAUGCCUGCAGGUCGACUCUAGAAAACAUG”, the binding signal with PUM1 PUF domain R4-TNQ is 4.92 log2 enrichment (interaction score).
